Reference: PubChem BioAssay AID1851 (National Center for Advancing Translational Sciences (NCATS), 2009)
Among all 16,000 compounds or so, about 5,700 (36%) were called active. About 24% were inconclusive and are not listed. The list shows a part of the results. Unmarked numbers belong to inactive results. Calls follow the shape of the dose curve; as a rule, active = well fitted curve in the direction sought with a large enough effect; inconclusive = small, poorly fitted or top-dose-only effect, or effect the other way; inactive = no such curve, though single readings can be large or run the other way. Numbered stars: 1 amine (or outer) side, 2 acyl side, 3 side chain; on linkers, the order of the positions; unused ones are H or OH. Bridge positions count the residues as written; N and C are the ends. Square brackets hold non-standard residues; d marks the D form. Peptide text beside a SMILES is read from it. I, II: the chains in the order shown. Actinocin(9to1) = Cc1c2oc3c(C)ccc(C(=O)[*:1])c3nc-2c(C(=O)[*:2])c(N)c1=O; aThr = C[C@H](O)[C@H](N)C(=O)O; NMeV = CN[C@H](C(=O)O)C(C)C; Sar = CNCC(=O)O

The compounds below were run against Cytochrome P450 1A2 (Homo sapiens) (UniProt P05177) (assay: Cytochrome panel assay with activity outcomes). Conditions: recombinant CYP, pro-luciferin dealkylation, luminescence, p450-cyp1a2; series mostly up to 57.1 µM; activity, negative = inhibition: at the top concentration.
Cytochrome P450 1A2 (Homo sapiens), sequence (P05177 whole entry, looked up): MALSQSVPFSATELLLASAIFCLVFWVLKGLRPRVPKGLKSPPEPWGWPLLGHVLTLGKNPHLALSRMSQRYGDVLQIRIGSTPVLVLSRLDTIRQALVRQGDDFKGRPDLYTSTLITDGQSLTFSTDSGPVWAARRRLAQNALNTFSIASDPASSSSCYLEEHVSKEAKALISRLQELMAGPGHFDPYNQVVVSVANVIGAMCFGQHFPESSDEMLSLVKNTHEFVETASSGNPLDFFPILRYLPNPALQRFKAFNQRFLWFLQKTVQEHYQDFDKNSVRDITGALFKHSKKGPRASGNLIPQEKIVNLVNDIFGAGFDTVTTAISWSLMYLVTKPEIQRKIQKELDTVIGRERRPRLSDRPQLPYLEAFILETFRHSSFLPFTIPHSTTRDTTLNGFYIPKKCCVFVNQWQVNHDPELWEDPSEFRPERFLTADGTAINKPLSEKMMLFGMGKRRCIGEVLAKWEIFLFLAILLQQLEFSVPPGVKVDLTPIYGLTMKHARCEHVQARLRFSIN
% is scaled to controls: 0 for no effect and ±100 for the full control effect.

Row | SMILES | activity, negative = inhibition | AC50
1 | Clc1ccc(-c2nnc(-c3ccccc3)c(N3CCSCC3)n2)cc1 |  | 1.12 µM (active)
2 | COC(=O)[C@@H]1C[C@H]1[C@@H](NC(=O)c1cc(C)on1)c1ccccc1 |  | 20 µM (active)
3 | O=C(CN1CCN(c2ncccn2)CC1)NCCC1=CCCCC1 |  | 1.58 µM (active)
4 | O=C(O)c1cc(-c2ccncc2)nc2ccccc12 | -9.92% [at 11.4 µM] | 
5 | CN(C)c1ccc(-c2cncnc2NCc2ccccc2)cc1 |  | 1 µM (active)
6 | COC(=O)C(NS(=O)(=O)c1ccc(NC(C)=O)cc1)C(C)C (stereo not given) | -19.1% | 
7 | O=C1C=C(NCCc2cc(Br)c(O)c(Br)c2)C(=O)c2ncccc21 |  | 3.16 µM (active)
8 | Cc1cc(C)c(NC(=O)CS(=O)CC(=O)NCCCc2ccccc2)c(C)c1 (stereo not given) | 0.118% | 
9 | Oc1[nH]c2ccccc2c1/C=N/c1nccs1 |  | 0.251 µM (active)
10 | CCC(=O)Nc1ncnc2ncn(C(=O)CC)c12 | -5.19% [at 11.4 µM] | 
11 | CCn1c(CCCc2nc3c([nH]2)c(=O)n(C)c(=O)n3C)nc2c1c(=O)n(C)c(=O)n2C | -16.7% [at 2.29 µM] | 
12 | Cc1cc(C)c(-c2noc(C(=O)OC(C)(C)C)c2C(=O)OC(C)(C)C)c(C)c1 | -10.5% | 
13 | CCNC(=S)NNC(=O)c1cc(CC(C)C)nc2ccccc12 | -18.6% | 
14 | CCOc1cc(NC(=S)NCC2CCCO2)c(OCC)cc1NC(=O)c1ccccc1C (stereo not given) | -29.8% | 
15 | CC(C)(C)NC[C@@H](O)c1ccc(O)c(CO)n1 | 10.1% [at 2.29 µM] | 
16 | O=C(/C=C\C=C/c1ccc2c(c1)OCO2)N1CCCCC1 |  | 3.16 µM (active)
17 | N#CCCn1c(=O)c(-c2ccccc2)nc2cnc(OCc3ccccc3)nc21 |  | 3.16 µM (active)
18 | COC(=O)c1c(C)[nH]c(O)c1C=Nc1ccc(C(C)C)cc1 |  | 5.62 µM (active)
19 | CN1CCN(c2ccnc(-c3ccoc3)n2)CC1 |  | 12.6 µM (active)
20 | Cc1c(C)n(C(=O)CN2CCC(C)CC2)c2ccccc12 |  | 4.47 µM (active)
21 | Cc1cccc(CNc2ccnc(-c3ccoc3)n2)c1 |  | 2 µM (active)
22 | CC1=CC(=C2C(=O)c3ccccc3C2=O)C=C(C)N1Cc1ccco1 |  | 1.58 µM (active)
23 | Cc1cc(C)nc(NC(=O)CCCC(=O)O)c1 | -5.89% | 
24 | CN(C)c1ccc(-c2cc(-n3ccnc3)ncn2)cc1 |  | 0.158 µM (active)
25 | CCOC(=O)c1cn(-c2nc(-c3ccc(Cl)cc3)cs2)c2c(F)c(N3CC(C)OC(C)C3)c(F)cc2c1=O (stereo not given) | -9.86% | 
26 | O=C(NCCc1cccs1)C1CC(c2c(Cl)cccc2Cl)=NO1 (stereo not given) |  | 0.501 µM (active)
27 | Cc1noc(C)c1-c1cncnc1N(C)Cc1ccco1 | -2.89% | 
28 | CCC(C)NS(=O)(=O)c1ccc(OCC(=O)Nc2ccc3c(c2)OCCO3)cc1 (stereo not given) | -11.9% | 

Row | SMILES | activity, negative = inhibition | AC50
29 | O=C(c1c(O)c2ccc(Cl)cc2[nH]c1=O)C1CC1 |  | 0.0794 µM (active)
30 | CCC(CC)C(=O)Nc1c2cnn(-c3ccccc3)c2nc(=O)n1-c1ccccc1 | -18.6% | 
31 | CC1=N[C@@](C)(COC(=O)[C@]2(C)N[C@](C)(CO)CO2)COC1=O | 6.88% [at 2.29 µM] | 
32 | O=S(=O)(c1ccccc1S(=O)(=O)N1CCCCC1)N1CCCCC1 | -15.2% | 
33 | FC(F)(F)c1cc(-c2ccco2)nc(NCc2cccs2)n1 |  | 0.158 µM (active)
34 | c1cncc(CNc2ccnc(-c3ccc4c(c3)OCO4)n2)c1 |  | 0.126 µM (active)
35 | N#CN(CC(N)=O)c1nc(N2CCCCC2)nc(N2CCCCC2)n1 |  | 2 µM (active)
36 | CN(Cc1ccco1)c1ccnc(-c2cccc(NS(C)(=O)=O)c2)n1 |  | 1.26 µM (active)
37 | O=C(CCCN1C(=O)c2cccc3cccc(c23)C1=O)N1CCc2ccccc2C1 |  | 6.31 µM (active)
38 | c1ccc(Nc2ncnc3ccc(-c4ccc5c(c4)OCO5)cc23)cc1 |  | 0.251 µM (active)
39 | CN(C)C(=O)c1ccc(-c2ccc3ncnc(NCc4cccs4)c3c2)cc1 |  | 15.8 µM (active)
40 | CC(=O)O[C@]1(C)N=NC2(CCCCC2)O1 | -9.6% [at 11.4 µM] | 
41 | COc1cc(C2C(C(=O)c3ccc(C)o3)=C(O)C(=O)N2CCc2ccccc2)ccc1O (stereo not given) | -18.9% | 
42 | Cc1ccc(C(C(=O)NC2CCCCC2)N2CCN(C(=O)c3ccco3)CC2)cc1 (stereo not given) | 16.9% | 
43 | Nc1nc(Br)c2c(F)cccc2c1-c1ccc(F)cc1 |  | 1.26 µM (active)
44 | Cc1cn([C@H]2C[C@H](O)[C@@H](COC(N)=O)O2)c(=O)[nH]c1=O | -14.6% [at 2.29 µM] | 
45 | Cc1ccc(S(=O)(=O)N[C@H](CN)C(=O)O)cc1 | -18.5% [at 2.29 µM] | 
46 | COc1cccc(-c2cc(C(F)(F)F)nc(N3CCOCC3)n2)c1 |  | 0.794 µM (active)
47 | COc1ccc(C(=O)Nc2ccc(Cl)cn2)cc1Cl |  | 0.631 µM (active)
48 | Cc1c(CCC(C)C)c(-n2ccnc2C)n2c(nc3ccccc32)c1C#N | -25.4% | 
49 | CCN1C(=O)C2(SC(NC(C)=O)=NN2C(C)=O)c2cc(C)ccc21 (stereo not given) | -7.91% | 
50 | Cn1c(C(=O)N2COCC2(C)C)cc2c(=O)n3ccccc3nc21 |  | 6.31 µM (active)
51 | CC(C)NC(=O)CC(=O)N/N=C/c1ccc(Br)cc1 |  | 1.41 µM (active)
52 | Nc1c(N=Nc2cccc(Cl)c2)c(=O)[nH]n1-c1ccccc1 |  | 2 µM (active)
53 | COc1cccc(C(=O)N(C)c2nnc(-c3ccncc3)s2)c1 |  | 12.6 µM (active)
54 | CCOC(=O)/C(C#N)=C\c1ccc(OCC(=O)Nc2ccc(C)cc2C)c(OC)c1 | -9.06% | 
55 | Cc1c2oc3c(C)ccc(C(=O)N[C@@H]4C(=O)N[C@@H](C(C)C)C(=O)N5CCC[C@@H]5C(=O)N(C)CC(=O)N(C)[C@@H](C(C)C)C(=O)O[C@H]4C)c3nc-2c(C(=O)N[C@@H]2C(=O)N[C@@H](C(C)C)C(=O)N3CCC[C@@H]3C(=O)N(C)CC(=O)N(C)[C@@H](C(C)C)C(=O)O[C@H]2C)c(N)c1=O (I: [aThr]V[dP][Sar][NMeV] / II: [aThr]V[dP][Sar][NMeV]; ester I:1-I:C, II:1-II:C; linker I:N-II:N via Actinocin(9to1)) | -34.7% | 
